Compounds without any hit were thinned out: in the full panel of roughly 83,000, 20% have a hit.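 For each line, cells grew in 96-well plates with the test compound present at a single concentration for 48 hours.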 A number with no mark means an inactive call. Active and inactive are the calls of the source. How the source made its calls: active means growth percent below 10; inactive means the rest.

Test systems include SK-MEL-2 melanoma; EKVX NSCLC; SN12C renal; UO-31 renal; TK-10 renal; ACHN renal; A498 renal; CCRF-CEM leukemia; MOLT-4 leukemia; SR leukemia; RPMI-8226 leukemia; OVCAR-8 ovarian; OVCAR-5 ovarian; OVCAR-4 ovarian; SK-OV-3 ovarian; IGROV1 ovarian; OVCAR-3 ovarian; HS 578T breast; NCI/ADR-RES ovarian.
Holding throughout (test): NCI-60 one-dose screen, 48 h (100 = growth as untreated, 0 = no growth, -100 = all killed)
Details in all cases: 10 µM

`COc1ccc2nc(-c3ccc(Cl)cc3)cc(-c3nnc(SC/C(=N\O)c4ccccc4)n3-c3ccccc3)c2c1`: the growth in the assay on SK-MEL-2 melanoma is 89.9%; in the assay with EKVX NSCLC, 96.2%; in the assay on SN12C renal it was 95.8%; with UO-31 renal it was 78.2%; with TK-10 renal it was 111%; in the assay with ACHN renal it was 90.2%. Also, the growth with A498 renal is 96.3%; in the assay with CCRF-CEM leukemia, 59.3%; with MOLT-4 leukemia, 47.5%; with SR leukemia, 67.1%; in the assay on RPMI-8226 leukemia it was 59.7%; in the assay with OVCAR-8 ovarian it was 82.3%. Moreover, the growth was 88.6% in the assay on OVCAR-5 ovarian; 84.5% in the assay on OVCAR-4 ovarian; 99.9% in the assay on SK-OV-3 ovarian; 105% in the assay with IGROV1 ovarian; 86.4% in the assay with OVCAR-3 ovarian; 92.8% in the assay on HS 578T breast. Besides, the growth with NCI/ADR-RES ovarian was 88.2%.

With `COc1cc(-c2nn(-c3cccc(NC(=O)NCCNC(=O)c4ccccc4)c3)cc2-c2ccncc2)ccc1Cl`, the growth in the assay with SK-MEL-2 melanoma is -20.9% (active); in the assay on EKVX NSCLC it was 34.2%; in the assay with SN12C renal it was 25.2%; in the assay with UO-31 renal, 13.6%; in the assay with TK-10 renal it was 36.3%; in the assay with ACHN renal, 12.2%. For the same molecule, the growth is -3.29% (active) in the assay with A498 renal; 7.68% (active) in the assay on CCRF-CEM leukemia; 4.74% (active) in the assay with MOLT-4 leukemia; 5.61% (active) in the assay on SR leukemia; 5.06% (active) with RPMI-8226 leukemia; 8.83% (active) in the assay with OVCAR-8 ovarian. For the same molecule, the growth was 33% in the assay with OVCAR-5 ovarian; 26.6% in the assay on OVCAR-4 ovarian; 33.6% with SK-OV-3 ovarian; 28.1% with IGROV1 ovarian; 21.1% in the assay with OVCAR-3 ovarian; 30.9% with HS 578T breast. For the same molecule, the growth in the assay with NCI/ADR-RES ovarian is 46.1%.

Turning to `O=C(CCCCC(=O)Oc1c(Cl)cc(Cl)cc1[N+](=O)[O-])Oc1c(Cl)cc(Cl)cc1[N+](=O)[O-]`, the growth is 93.6% with SK-MEL-2 melanoma; 93.2% with EKVX NSCLC; 105% in the assay on SN12C renal; 87.1% in the assay on UO-31 renal; 91.3% with TK-10 renal; 105% with ACHN renal. Moreover, the growth was 114% in the assay with A498 renal; 73.6% in the assay on CCRF-CEM leukemia; 78.1% with MOLT-4 leukemia; 85.4% with SR leukemia; 92.9% with RPMI-8226 leukemia; 106% in the assay on OVCAR-8 ovarian. Besides, the growth in the assay with OVCAR-5 ovarian was 109%; in the assay with OVCAR-4 ovarian, 104%; in the assay on SK-OV-3 ovarian, 103%; in the assay on IGROV1 ovarian it was 101%; with OVCAR-3 ovarian, 105%; in the assay on HS 578T breast, 105%. Further, the growth in the assay on NCI/ADR-RES ovarian is 102%.

As to `CCOC(=O)c1cc(C(=O)c2cc(OC)c(OC)c(OC)c2)n2nc(C)ccc12`, the growth with SK-MEL-2 melanoma is 27.7%; with EKVX NSCLC it was 88.3%; with SN12C renal, 60.1%; in the assay on UO-31 renal, 39.9%; in the assay on TK-10 renal it was 78%; in the assay on ACHN renal, 49.4%. The growth with A498 renal is 23.4%; in the assay on CCRF-CEM leukemia it was 17.1%; in the assay on MOLT-4 leukemia, 18.4%; in the assay with SR leukemia it was 23%; with RPMI-8226 leukemia it was 18%; in the assay on OVCAR-8 ovarian, 25.4%. For the same molecule, the growth is 64.9% in the assay on OVCAR-5 ovarian; 51.8% in the assay with OVCAR-4 ovarian; 24.1% with SK-OV-3 ovarian; 39.8% in the assay on IGROV1 ovarian; 12.5% in the assay with OVCAR-3 ovarian; 55.9% in the assay with HS 578T breast. In addition, the growth in the assay on NCI/ADR-RES ovarian is 20.9%.

As for `Cc1c(Cl)cccc1NC(=O)CCCl`, the growth in the assay with SK-MEL-2 melanoma was 103%; in the assay on EKVX NSCLC, 106%; in the assay on SN12C renal, 95.8%; in the assay with UO-31 renal it was 86.6%; in the assay with TK-10 renal it was 89.3%; with ACHN renal, 108%. Further, the growth in the assay with A498 renal was 108%; in the assay on CCRF-CEM leukemia it was 84.7%; in the assay on MOLT-4 leukemia, 85.3%; with SR leukemia, 84.1%; in the assay on RPMI-8226 leukemia it was 90.6%; in the assay on OVCAR-8 ovarian it was 94.2%. Also, the growth in the assay on OVCAR-5 ovarian was 106%; in the assay with OVCAR-4 ovarian it was 111%; in the assay with SK-OV-3 ovarian it was 104%; with IGROV1 ovarian it was 104%; with OVCAR-3 ovarian, 102%; with HS 578T breast, 104%. The growth in the assay on NCI/ADR-RES ovarian was 105%.

Regarding `CN(C)CCOc1ccccc1NC1=C(Cl)C(=O)C(Nc2ccccc2OCCN(C)C)=C(Cl)C1=O`, the growth is 82.9% in the assay on SK-MEL-2 melanoma; 16% in the assay with EKVX NSCLC; -69.9% (active) in the assay with SN12C renal; 38.4% in the assay on UO-31 renal; 85.4% in the assay on TK-10 renal; -84.1% (active) in the assay on ACHN renal. Besides, the growth in the assay with A498 renal was 107%; in the assay on CCRF-CEM leukemia, 4.28% (active); in the assay on MOLT-4 leukemia it was -32.4% (active); in the assay on SR leukemia, 19%; in the assay on RPMI-8226 leukemia, 82.7%; with OVCAR-8 ovarian, 26.6%. In addition, the growth in the assay with OVCAR-5 ovarian was 109%; in the assay with OVCAR-4 ovarian it was -99% (active); in the assay on SK-OV-3 ovarian, 119%; in the assay with IGROV1 ovarian, 10.5%; in the assay on OVCAR-3 ovarian, -96% (active); in the assay with HS 578T breast it was 98.4%. In the assay on NCI/ADR-RES ovarian, the growth is 92.8%.

Turning to `O=S(=O)(O)c1ccc(Cl)cc1`, the growth is 95.9% in the assay on SK-MEL-2 melanoma; 105% in the assay with EKVX NSCLC; 100% in the assay with SN12C renal; 88.7% with UO-31 renal; 88.2% with TK-10 renal; 104% in the assay with ACHN renal. Moreover, the growth in the assay on A498 renal is 110%; with CCRF-CEM leukemia, 106%; with MOLT-4 leukemia it was 98.7%; in the assay with SR leukemia, 92.5%; in the assay with RPMI-8226 leukemia, 102%; in the assay with OVCAR-8 ovarian, 101%. The growth with OVCAR-5 ovarian is 103%; in the assay on OVCAR-4 ovarian, 114%; with SK-OV-3 ovarian, 92.6%; in the assay with IGROV1 ovarian, 103%; in the assay on OVCAR-3 ovarian it was 103%; in the assay on HS 578T breast, 101%. Further, the growth in the assay with NCI/ADR-RES ovarian was 99%.

Turning to `COc1ccc(-c2nnc(SCC(=O)Nc3ccc(C(=O)/C=C/c4ccccc4)cc3)n2-c2ccccc2)cc1OC`, the growth with SK-MEL-2 melanoma is 100%; in the assay with EKVX NSCLC, 120%; in the assay on SN12C renal, 84.9%; in the assay with UO-31 renal it was 69.2%; with TK-10 renal, 93.1%; in the assay on ACHN renal, 98.9%. For the same molecule, the growth with A498 renal was 82.5%; with CCRF-CEM leukemia, 93.6%; in the assay on MOLT-4 leukemia, 59.7%; with SR leukemia, 57.5%; with RPMI-8226 leukemia it was 23.4%; in the assay on OVCAR-8 ovarian, 51.3%. The growth with OVCAR-5 ovarian was 104%; in the assay with OVCAR-4 ovarian it was 62.5%; in the assay with SK-OV-3 ovarian it was 101%; in the assay with IGROV1 ovarian, 87.4%; in the assay with OVCAR-3 ovarian, 88.8%; in the assay on HS 578T breast, 83.1%. Moreover, in the assay on NCI/ADR-RES ovarian, the growth is 88.3%.

These data come from PubChem BioAssay (NCI).
